Most compounds without a hit are left out; they make up all but 7.4% or so of the library.
FLuc counter = inhibits or activates purified firefly luciferase, miR-21 counter-screen; Potency, µM (titrated, usually from 57.5 µM), without a hit: at the top dose activity change, negative = inhibition, usual class: inhibitors; purified FLuc, Km substrates, luminescence inhibition; P08659; 6.9% of 360,000 active; AID 588342;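 also: plate controls were vehicle for no effect and reference inhibitor for full effect; nearly all actives have a fitted effect of over 55% in size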
Target sequence (P08659 whole entry, looked up): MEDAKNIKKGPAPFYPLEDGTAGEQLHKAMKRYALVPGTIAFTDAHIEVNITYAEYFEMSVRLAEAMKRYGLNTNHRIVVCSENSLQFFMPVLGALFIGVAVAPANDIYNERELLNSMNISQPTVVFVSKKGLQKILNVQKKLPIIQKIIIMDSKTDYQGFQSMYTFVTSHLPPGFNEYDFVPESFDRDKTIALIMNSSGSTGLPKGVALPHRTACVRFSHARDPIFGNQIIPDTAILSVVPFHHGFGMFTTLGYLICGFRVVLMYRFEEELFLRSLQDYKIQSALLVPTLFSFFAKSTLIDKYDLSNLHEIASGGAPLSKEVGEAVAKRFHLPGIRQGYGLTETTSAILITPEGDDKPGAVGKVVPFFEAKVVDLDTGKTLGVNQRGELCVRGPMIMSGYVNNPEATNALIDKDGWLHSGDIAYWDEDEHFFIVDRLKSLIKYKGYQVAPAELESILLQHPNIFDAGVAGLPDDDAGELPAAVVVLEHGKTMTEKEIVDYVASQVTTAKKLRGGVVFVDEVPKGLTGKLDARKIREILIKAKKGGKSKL
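Purified P. pyralis luciferase, 10 nM final, with Km-level 10 uM D-luciferin and 10 uM ATP in 50 mM Tris acetate pH 7.5, 10 mM Mg acetate, 0.01% Tween-20, 0.05% BSA; 6-point qHTS titration about 60 µM downward; luminescence read.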
NPC1 promoter act = NPC1 promoter activation; Huh7 NPC1 promoter luciferase reporter, 24 h; Potency, µM (highest dose often 9.22 µM), without a hit: top-dose activation, most hits filed as activators; 2.4% of 320,000 active; AID 485313; also: % of control where 0% means no effect; nearly all actives have a fitted effect of over 60% in size
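Luminescence read-out of NPC1 promoter-driven luciferase in stably transfected Huh7 cells; compounds delivered in DMSO and left 24 h at 37C, 5% CO2, qHTS titration format.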
ELG1 genotox = induces genotoxicity in HEK293T cells with luciferase-tagged ELG1; HEK293T ELG1-luciferase reporter, luminescence, 16 h; Potency, µM (series often up to 46 µM), for inactives: at the top dose activity change, positive = activation, hits mostly activators; 1.3% of 330,000 active; also: % of control where 0% means no effect; nearly all actives have a fitted effect of over 60% in size
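Screening used a luciferase reporter fused to human ELG1 in HEK293T cells. Luminescence was read on a CCD plate imager after 16 hr exposure and 30 min ONE-Glo incubation.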
Rab9 prom act = Rab9 promoter activation; Huh7 Rab9 promoter-luciferase reporter, luminescence, 24 h; Potency, µM (doses to about 9.22 µM), inactives show at the top dose activation, negative = inhibition, actives largely listed as activators; 2.8% of 320,000 active; also: % of control where 0% means no effect; nearly all actives have a fitted effect of over 60% in size
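Luminescence read-out: Huh7 cells stably expressing Rab9-luciferase, treated 24 h with compound at 37 °C, then lysed with luciferase reagent for 10 min at ambient before reading.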
SMN2 splice enh = increases expression of the SMN2 splice variant | HEK293 SMN2-luciferase splicing reporter, luminescence, 30-36 h | Potency, µM (doses to about 46.1 µM), inactives show at the highest dose activity change, positive = activation, actives largely listed as activators | 2.8% of 210,000 active; also: % of control where 0% means no effect; nearly all actives have a fitted effect of over 55% in size
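HEK293 cells carry an SMN2 […]–luciferase reporter in which exon 7 inclusion puts luciferase in frame. Cells were plated 10-12 h before compound addition, then incubated 30-36 h at 37C. ONE-Glo luminescence was read; sodium butyrate at 4.5 mM final served as control.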
Luc counter = counter-screen: inhibitors of Kinase-Glo firefly luciferase | Kinase-Glo luciferase, ATP luminescence, 8 min | Potency, µM (doses to about 38.3 µM), for the others: top-dose activity change, negative = inhibition, actives largely listed as inhibitors | 0.28% of 200,000 active; also: % is scaled to controls: 0 for no effect and ±100 for the full control effect; nearly all actives have a fitted effect of over 60% in size
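Compound is pinned into ATP-containing buffer (10 uM ATP, imidazole pH 7.2, 7 mM MgCl2). Kinase-Glo luciferase reagent is then added. Light output is recorded following an 8-min room-temperature incubation.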
* = called active by the depositor; ? = inconclusive; . = no result given; [ ] = dose if it differs, or a comment. Calls follow the shape of the dose curve; as a rule, active = well fitted curve in the direction sought with a large enough effect; inconclusive = small, poorly fitted or top-dose-only effect, or another doubt; inactive = no such curve, though single readings can be large; an effect the other way counts as inactive or inconclusive. Potency is read from the fitted curve at half-maximal effect.

SMILES	FLuc counter	NPC1 promoter act	ELG1 genotox	Rab9 prom act	SMN2 splice enh	Luc counter
COc1ccc(-c2cc(C(=O)N3CCCCCC3)c3cc(C)ccc3n2)cc1	12µM*	-5.9%	-3.4%	4.6%	.	.
COCCn1c(=O)[nH]c2cc(C(=O)Nc3nnc(C)s3)ccc21	13.5µM*	27.1%	?	?	.	.
CCc1cccc(NC(=O)c2cnn(-c3ccccc3)c2C)c1	2.13µM*	0.891µM*	1.83µM*	2.24µM*	.	.
O=C(Nc1ccc(-c2cn3ccccc3n2)cc1)c1ccc(Cl)cc1	-17.7%	?	1.6%	27.0%	?	-1.6%
O=C(c1cc2cc(Br)ccc2o1)N1CCOCC1	21.3µM*	12.8%	21.0%	?	.	0.7%
CCN1CCN(C(c2cccc(OC)c2)c2c(O)cc(C)n(Cc3ccco3)c2=O)CC1 (stereo not given)	-4.7%	.	.	.	.	.
COC(=O)c1cc(-c2ccc3c(c2)OCO3)nc2ccccc12	16.9µM*	-10.2%	-6.3%	0.9%	-22.8%	-6.1%
COc1ccc(-c2cc3nc4c(c(=O)n3[nH]2)CCC4)cc1	4.26µM*	?	?	2.82µM*	10µM*	-12.2%
CCOC(=O)Cc1csc(NC(=O)c2ccc(Cl)s2)n1	?	-11.0%	13.2%	1.2%	.	.
Cc1cc(Cl)c2oc(C(=O)NCCN3CCCCC3CO)c(C)c2c1 (stereo not given)	-16.1%	13.4%	?	10.7%	.	.
CCOC(=O)c1cccc(NC(=O)/C=C/c2ccc3c(c2)OCO3)c1	1.9µM*	0.316µM*	?	0.316µM*	?	-4.4%
O=C(OCC(=O)c1ccc(Cl)cc1Cl)c1cnccn1	12µM*	-1.1%	2.9%	-1.5%	.	.
CCOc1ccc(NC(=O)c2ccccc2CO)cc1	16.9µM*	?	?	?	12.2%	-17.3%
Cc1nnc(N2CCN(c3ccccc3F)CC2)c2c1nnn2Cc1ccccc1Cl	-0.3%	.	.	.	6.5%	.
CC(=O)Nc1ccc(-c2cn3ccsc3n2)cc1	12µM*	1.58µM*	5.8µM*	1.41µM*	10µM*	-9.2%
C=CCOc1c(CNc2ccc(C(=O)O)cc2)cccc1OCC	21.3µM*	?	18.0%	?	?	-2.6%
CC(C)(Oc1ccc(Cl)cc1)C(=O)Nc1nnc2n1CCS2	-0.9%	.	.	.	.	.
Cc1ccc(-c2ocnc2C(=O)Nc2ccccc2NC(=O)c2ccccn2)cc1	15.1µM*	-0.1%	-18.7%	1.4%	.	.
COc1ccc(C(=O)N2CCC3(CCCN(Cc4cc(C(F)(F)F)cc(C(F)(F)F)c4)C3)CC2)cc1	.	.	.	.	-7.1%	-6.1%
CC1CC(=O)c2cnc(Nc3ccccc3)nc2C1 (stereo not given)	9.53µM*	3.16µM*	5.8µM*	3.55µM*	11.2µM*	-10.7%
CCOc1cccc(/C=N/N=C/c2cccc(OCC)c2O)c1O	-11.3%	14.5%	3.0%	12.1%	.	.
CN(C)c1cnn(-c2ccccc2)c(=O)c1Cl	?	13.4%	15.9%	12.5%	21.3%	1.3%
Cc1ccc2oc(=O)c3cc(C(=O)Nc4cccc(C#N)c4)sc3c2c1	0.2%	.	.	.	10.0%	.
CC(=O)c1cccc(S(=O)(=O)NCCc2csc3nc(-c4ccc(F)cc4)nn23)c1	-14.2%	.	.	.	.	.
FC(F)(F)c1ccc(C2=Nc3ccccc3NC(c3cccs3)=N2)cc1	-2.7%	.	.	.	-19.5%	.
OCCNc1nc(Nc2ccccc2)nc2ccccc12	?	-8.0%	-4.8%	-3.0%	-34.4%	0.3%
COc1cc(/C=C/c2ccc3c(Br)cc(Br)c(O)c3n2)ccc1O	-3.9%	-10.5%	?	-32.6%	.	.
O=C(Nc1ccc(NC(=O)c2cccs2)cc1)c1ccc2c(c1)OCO2	1.9%	-8.5%	?	-9.3%	.	.
